BAZ2B inh = inhibitors of human BAZ2B bromodomain; AlphaScreen BAZ2B-H3K14Ac peptide displacement; Potency, µM (doses to about 114 µM), for the others: top-dose activity change, negative = inhibition, usual class: inhibitors; hit rate 4.4% among 360,000; further: on the % scale 0 is the no-effect control and ±100 the full control effect; nearly all actives have a fitted effect of over 60% in size
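AlphaScreen displacement of biotin-H3(5-23)K14Ac peptide (50 nM final) from BAZ2B (50 nM final) in PBS pH 7.4, 0.01% Tween-20; complex preformed 30 min RT, then compounds (top 110 uM) 30 min RT, beads 20 min dark.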
JMJD2A Tudor inh = inhibitors of human JMJD2A Tudor domain | AlphaScreen JMJD2A-Tudor / H3K4me3 peptide binding | Potency, µM (series often up to 114 µM), without a hit: at the highest dose activity change, negative = inhibition, hits mostly inhibitors | O75164 | hit rate 4.4% among 390,000; further: on the % scale 0 is the no-effect control and ±100 the full control effect; nearly all actives have a fitted effect of over 50% in size
Sfp inh = Sfp phosphopantetheinyl transferase inhibition. Q9F4F7. Biochemical Sfp PPTase activity, qHTS. hit rate 3.5% among 310,000. Potency, µM, without a hit: largest response in the series, negative = inhibition, most hits filed as inhibitors. AID 1490;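 further: the enzyme is Sfp with the accession as filed and its product quenches rhodamine fluorescence; 0% = enzyme reaction without inhibitor and -100% = no enzyme wells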
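Buffer: 50 mM Hepes-Na pH 7.6, 10 mM MgCl2, 0.01% Nonidet P-40, 0.01% BSA. Enzyme 15 nM, pre-exposed to compound 15 min; substrates then added and fluorescence change tracked over 30 min.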
HP1b chromo inh = inhibitors of HP1-beta chromodomain binding to methylated histone tails. AID 540317. AlphaScreen HP1-beta / biotin-H3K9me3 peptide binding. hit rate 0.56% among 390,000. Potency, µM (top dose mostly 114 µM), for inactives: top-dose activity change, negative = inhibition, usual class: inhibitors. P83916; further: nearly all actives have a fitted effect of over 70% in size
Target sequence (P83916 whole entry, looked up): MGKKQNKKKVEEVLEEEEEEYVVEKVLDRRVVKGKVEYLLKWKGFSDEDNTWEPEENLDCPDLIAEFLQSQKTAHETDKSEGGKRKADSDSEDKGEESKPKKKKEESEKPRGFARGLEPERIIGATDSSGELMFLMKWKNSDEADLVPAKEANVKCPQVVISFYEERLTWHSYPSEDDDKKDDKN
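Compound inhibition of the preformed complex between 50 nM HP1-beta and 50 nM biotinylated H3K9me3 peptide was read by AlphaScreen. Buffer was PBS pH 7.4 with 0.01% Tween-20. Incubations ran 30 min at room temperature, with 10 ug/mL donor/acceptor beads.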
L3MBTL1 inh = L3MBTL1 (human) inhibition; Potency, µM (top dose mostly 57.1 µM), without a hit: top-dose activity, negative = inhibition, usual class: inhibitors; AlphaScreen L3MBTL1–H3K9me1 peptide binding; Q9Y468; AID 485360; hit rate 0.66% among 230,000; further: on the % scale 0 is the no-effect control and ±100 the full control effect; nearly all actives have a fitted effect of over 60% in size
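AlphaScreen proximity signal between nickel-chelate acceptor and streptavidin donor beads (final 10 ug/mL) reports binding of 50 nM L3MBTL1 to 75 nM biotin-H3 K9me1 peptide; complex incubated with compounds 30 min at room temperature; cefsulodin titration as control.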
G9a block = inhibitors of human histone lysine methyltransferase G9a. Potency, µM (highest dose often 102 µM), for inactives: at the highest dose activity, negative = inhibition, actives largely listed as inhibitors. AID 504332. G9a H3K9 monomethylation, AlphaScreen, 2 h. hit rate 8.8% among 350,000; further: on the % scale 0 is the no-effect control and ±100 the full control effect; nearly all actives have a fitted effect of over 75% in size
Target sequence (Q96KQ7 913-1193 limits assumed): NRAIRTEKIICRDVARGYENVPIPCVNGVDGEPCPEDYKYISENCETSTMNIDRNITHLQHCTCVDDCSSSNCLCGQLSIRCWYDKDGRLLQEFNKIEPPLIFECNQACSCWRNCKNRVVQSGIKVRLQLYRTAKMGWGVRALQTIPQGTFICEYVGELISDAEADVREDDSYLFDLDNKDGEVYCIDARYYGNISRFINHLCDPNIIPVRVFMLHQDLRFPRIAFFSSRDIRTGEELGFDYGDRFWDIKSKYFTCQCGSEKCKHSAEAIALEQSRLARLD
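Readings reflect AlphaScreen signal from monomethyl-H3K9 antibody detection. HMT at 20 nM; substrate b-H3K9 500 nM; cofactor SAM 20 uM; 2 h RT reaction; compounds tested as titrations in qHTS with 15 min preincubation.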
* marks the source's active call; other numbers are inactive results; ? = inconclusive; . = no result shown; [ ] = another dose, or the depositor's remark. Rows were chosen to be rich in hits. Some 12% of all compounds tested hit in one or more screens of this group. The call rests on the fitted dose curve; in most records, active means well fitted curve in the direction sought with a large enough effect; inconclusive means small, poorly fitted or top-dose-only effect, or another doubt; inactive means no such curve, though single readings can be large; an effect the other way counts as inactive or inconclusive. Potency means the concentration at half of the fitted maximal effect.

SMILES	BAZ2B inh	JMJD2A Tudor inh	Sfp inh	HP1b chromo inh	L3MBTL1 inh	G9a block
CN(C)C(=O)CSc1nc(-c2ccccc2)c(-c2ccccc2)o1	?	-19%[11.4 µM]	-5%	?	?	13µM*
S=C(NNc1cccc(Cl)c1)NC1CCCCC1	35µM*	8.9µM*	-3%	?	-19%	28µM*
CCOc1ccc(/C(O)=C2\C(=O)C(=O)N(CCOCCO)C2c2ccccc2OC)cc1 (stereo not given)	-3%	18µM*	5%	-11%	-6%	17%[59 µM]
CN(C)CCN1C(=O)C(=O)/C(=C(/O)c2ccc(S(=O)(=O)N3CCOCC3)cc2)C1c1ccccc1 (stereo not given)	-2%	-20%	9%	12%	7%	-5%
O=C(O)c1c(C(=O)O)c2ccccc2[nH]c1=O	.	.	18%	.	.	.
Clc1cccc2c1Sc1ccccc1CC2N1CCNCC1 (stereo not given)	?	?	56µM*	19%	-8%	?
COCCn1c(-c2ccc(OC)cc2)cnc1SCC(=O)Nc1ccc(OC)cc1OC	45µM*	-11%[57.1 µM]	-7%	-9%	-14%	?
CC(NC(=O)C(=O)NCCC1=CCCCC1)c1ccccc1 (stereo not given)	7%	-18%	3%	11%	10%	24%[59 µM]
O=C(CN1CCN(CC(=O)Nc2ccc(-c3ccccc3)cc2)CC1)Nc1ccc(F)cc1	-31%	-16%	-5%	-10%	.	35µM*
CCCN1CCN(CC(=O)Nc2nnc(CC)s2)CC1	-2%	7.1µM*	-10%	27%	1%	.
COC(=O)c1c(NC(=O)Cn2cnc([N+](=O)[O-])n2)sc2c1CCC(C)C2 (stereo not given)	-37%	?	32µM*	?	-13%	8.9µM*
Cc1cc(S(=O)(=O)C(CNC(=O)COc2ccccc2)c2cccs2)ccc1F (stereo not given)	4%	-1%	.	56%	.	22%[59 µM]
CNC(=O)c1nc(C)n(-c2ccc(Cl)cc2Cl)n1	-5%	10µM*	13%	-11%	-7%	4%
COc1cccc(-c2nccc(NCc3cnc(C)cn3)n2)c1	.	.	-6%	.	.	10%[0.501 µM]
O=C(CSc1nnc(SCc2cccc3ccccc23)s1)c1ccc2c(c1)OCO2	-26%	-26%	17%	10%	-3%	?
CCc1ccc2oc(C(=O)NCC(c3ccc(Cl)cc3)N3CCOCC3)c(C)c2c1 (stereo not given)	-14%	-4%	.	50%	.	-21%[59 µM]
CC1(CCc2ccccc2)NC(=O)NC1=O (stereo not given)	.	-1%	.	26%	.	.
CCOc1ccc(N2C(=O)CC(SCC(=O)O)C2=O)cc1 (stereo not given)	-3%	1%	3%	36%	12%	50µM*
COc1cc(NC(=O)CSc2nc(-c3ccco3)cc(C(F)(F)F)n2)cc(OC)c1OC	2%	5%	.	44%	.	2%[59 µM]
O=S(c1cc(Cl)cc(Cl)c1O)c1cc(Cl)cc(Cl)c1O	.	.	-16%	.	.	?
O=[N+]([O-])c1ccccc1/C=C/C=N/Nc1nc(N2CCCCC2)nc(N2CCCCC2)n1	?	?	?	?	-13%	40µM*
CNC(=O)C(Sc1nc(C)nc2c1oc1ccccc12)C(C)=O (stereo not given)	-35%	-32%	50µM*	22%	.	18µM*
CC(OC(=O)c1ccc(-c2ccc(O)cc2)cc1)C(=O)NC1CCCCC1C (stereo not given)	-6%	-16%	.	20%	-1%	5%[0.501 µM]
O=C(Cc1cccs1)N/N=C/C=C/c1ccco1	45µM*	?	?	28µM*	?	40µM*
COC1OC2COC(c3ccccc3)OC2C(O)C1O (stereo not given)	.	.	-8%	.	.	.
SMILES	BAZ2B inh	JMJD2A Tudor inh	Sfp inh	HP1b chromo inh	L3MBTL1 inh	G9a block
Cc1ccc(C(=O)C(C)CN2CCCCC2)cc1 (stereo not given)	.	.	26%	.	.	-34%[2.33 µM]
FC(F)(Cl)c1nnc2ccc(Sc3ccccn3)nn12	-20%	-1%	-9%	41%	8%	25µM*
Cc1cc(N(C)Cc2ccccc2)nc(-c2ccccc2)n1	84%	92%	-29%	152%	.	7%[12.7 µM]
COCCCNS(=O)(=O)c1ccc(Oc2ncc(C(F)(F)F)cc2Cl)cc1	-5%	-4%	-24%	34%	-1%	-2%[59 µM]
CCOc1ccc(/C=C/C(=O)Nc2ccc(N3CCOCC3)cc2)cc1	-3%	25µM*	-8%	-9%	-2%	.
O=C(O)c1cccc2c1C(=O)c1ccccc1C2=O	.	-7%	-8%	51%	41%	?
Cc1ccc(C(=O)NCCCn2ccnc2)cn1	50µM*	5%	6%	11%	.	-5%
CCc1ccc(/C=C2/SC(=S)N(CCCC(=O)Nc3ccccc3C(=O)O)C2=O)cc1	-27%	50µM*	16%	-8%	.	?
CC1CCCC(O)(C(C(=O)O)c2ccccc2)C1 (stereo not given)	.	3%	.	29%[57 µM]	.	.
CCCn1nnnc1NC(=O)COc1ccc(Br)cc1	79µM*	?	6%	40%	-26%	-8%
Cc1ccc(S(=O)(=O)CCC(=O)OCc2nnc(-c3ccccc3)o2)cc1	.	-3%	.	26%	0%	.
CCCNC(=O)c1ccc(N2CCC3(CC2)CC(c2ccccc2)=NO3)c(N)c1	0%	-9%	-2%	24%	4%	.
CCCCCCCC(=O)NNC(=O)c1ccc([N+](=O)[O-])cc1	-28%[57.1 µM]	-15%	19%	6%	-3%	45%[0.501 µM]
S=c1[nH]nc(-c2cc(-c3ccccc3)n[nH]2)n1/N=C/C(Br)=C/c1ccccc1	10µM*	56µM*	?	18%	?	22µM*
S=C(NCCCn1ccnc1)Nc1cccc(Cl)c1	45µM*	-12%	4%	42%	-4%	79µM*
O=C(Nc1cccc(Cl)c1)c1ccc(NCCCN2CCOCC2)c([N+](=O)[O-])c1	45µM*	?	-10%	?	-9%	14%[0.501 µM]
O=C(Nc1cc(S(=O)(=O)N2CCOCC2)ccc1N1CCCC1)c1ccc2c(c1)S(=O)(=O)c1ccccc1C2=O	?	?	10µM*	4µM*	-13%	.
Cc1ccc(NC(=O)/C(=C\c2cccs2)NC(=O)c2ccccc2)cc1	-1%	5%	5%	43%	-9%	-2%[59 µM]
CC(C)[C@H](NC(=O)[C@@H]1Cc2c([nH]c3ccccc23)C2c3ccccc3C(=O)N21)C(=O)NCC1CCCO1 (stereo not given in full)	?	-35%	1%	3%	-6%	15%
Cc1nc(SCc2nc3c(O)cccc3[nH]2)c2oc3ccccc3c2n1	.	28µM*	.	24%	11%	.
COc1ccccc1OCCNC(=O)CC(NC(C)=O)c1ccccc1 (stereo not given)	-25%	3%	12%	33%	.	79µM*
Cn1c(Cc2ccccc2)n[nH]c1=S	5%	28µM*	-9%	36%	0%	10µM*
